# Measured values taken from PubChem BioAssay AID651871 (Sanford-Burnham Center for Chemical Genomics, 2012).
# “And” between values parts separate entries of the source, which are not always exact repeats. Equal values may be shown once.
# Tested on: H9c2
# Experiment: protection of cardiomyocytes from stress damage, SAR follow-up, cell-based, panel, H9c2 and HL-1, ATP luminescence, set 2 (AID 651871);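 also: cells exposed to stressor for 2 h before ATP readout; reference of the scale not given here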
# Details: H9c2/HL-1 cardiomyocytes, 2-deoxyglucose stress, with 2-deoxyglucose; run 2, at 79 µM (top of the series)
row,Structure (SMILES),activity (protection/inhibition)
1,COc1ccc2nc(-c3cc(OC)c(OC)c(OC)c3)cc(C(=O)NCC(=O)Nc3ccc(C(C)=O)cc3)c2c1,82.4%
2,COc1ccc2c(c1OC)C(=O)N1c3ccccc3C(=O)N(Cc3cccc(Cl)c3Cl)C21 (stereo not drawn),53% and 81.7% and -4.06%
3,CCOC(=O)c1cccc(NC(=O)CNC(=O)c2cc(-c3cc(OC)c(OC)c(OC)c3)nc3ccccc23)c1,78.5%
